Results taken from PubChem BioAssay AID1159580 (chemical genetic matrix, 2015).
Hit rate of the full screen: of about 5,500 compounds, about 2,000 (36%) were called active. Another 18% or so got no clear call; they are omitted. Cut-off read from the data, not from the text of the source: active = normalized growth mostly below about 0.91 (no sharp cut-off); inconclusive = no clear call, values can overlap the other calls; inactive = mostly above about 0.92. The list shows a part of the results.

Experiment: chemical genetic growth profiling, strain panel (AID 1159580);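 note: tested at 20 µM; growth read once vehicle control cultures reached saturation at 30 °C; 1 = growth at the plate median or of vehicle wells; lower values mean less growth of the strain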
Settings: S. cerevisiae deletion strains, growth OD

Measured: normalized growth

COc1ccc(CCN(C)CCCC(C#N)(c2cc(OC)c(OC)c(OC)c2)C(C)C)cc1OC (stereo not given)
inactive: locus YAL040C, strain CLN3, active compounds read low 1.01 | locus YCL061C, strain MRC1 (second series), active compounds read low 0.995 | locus YDR150W, strain NUM1, active compounds read low 1.01 | locus YDR363W, strain ESC2, active compounds read low 0.97 | locus YER002W, strain NOP16, active compounds read low 1.03 | locus YGR078C, strain PAC10, active compounds read low 1.03 | locus YJR075W, strain HOC1, active compounds read low 1 | locus YMR307W, strain GAS1, active compounds read low 1.02 | locus YNL153C, strain GIM3, active compounds read low 1.02 | locus YNL175C, strain NOP13, active compounds read low 1.01 | locus YNL197C, strain WHI3, active compounds read low 1.01 | locus YNL224C, strain SQS1, active compounds read low 1.01 | locus YOR083W, strain WHI5 (second series), active compounds read low 1 | locus YPL055C, strain LGE1, active compounds read low 1 | locus YPL241C, strain CIN2, active compounds read low 1.01
